# ± gives the standard deviation.
# T1: HaloTag-ATRX ADD domain (163-292)
# T1 chain: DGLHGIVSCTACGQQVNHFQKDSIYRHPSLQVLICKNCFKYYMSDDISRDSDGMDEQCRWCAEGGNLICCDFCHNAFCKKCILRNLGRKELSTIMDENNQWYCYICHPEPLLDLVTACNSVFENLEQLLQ
# Assays:
# Assay in all cases: peptide microarray binding signal (635 nm), min-max normalized on array (fraction of array maximum); higher = stronger binding
# Conditions in all cases: peptide region: H3 1-13
# [1] = molecular target: T1, HaloTag-ATRX ADD domain (163-292)
# Procedure: (§1)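 Histone 13-mer peptides were synthesized as cellulose conjugates with a C-terminal 20-atom PEG linker and printed in triplicate on nitrocellulose. The sequence given is the unmodified backbone; PTMs (Kme1/2/3, Kac, Sph/Tph, Rme/Rme2a/Rme2s, Rcit) are listed in the label and the 'peptide modifications' condition. Slides were probed at 4 °C for 1 h with biotin-labelled (HQ)5-HaloTag reader fusions (ATRX-ADD, ING2-PHD) then streptavidin-Alexa647, or with rabbit histone antibodies then anti-rabbit Alexa647. The mean 635 nm signal of the triplicate spots was scaled 0-1 between the lowest and highest values on each array.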
# [2] = molecular target: HaloTag-ING2 PHD (mouse Ing2 200-280)
# Procedure: as §1
# [3] = molecular target: anti-H3K4me3 antibody ab8580
# Procedure: as §1
# [4] = molecular target: anti-H3K9me3 antibody ab8898
# Procedure: as §1
# [5] = peptide modifications: H3R2me2a H3K4me3, binder concentration: 1:2,000 dilution
# [6] = peptide modifications: H3R2me2a H3K4me3, binder concentration: 1:10,000 dilution
# [7] = peptide modifications: H3R2me1 H3K9me3, binder concentration: 1:2,000 dilution
# [8] = peptide modifications: H3R2me1 H3K9me3, binder concentration: 1:10,000 dilution
# [9] = peptide modifications: H3R2me1 H3K9me2, binder concentration: 1:2,000 dilution
# [10] = peptide modifications: H3R2me1 H3K9me2, binder concentration: 1:10,000 dilution
# [11] = peptide modifications: H3R2me2a H3K4me1, binder concentration: 1:2,000 dilution
# [12] = peptide modifications: H3R2me2a H3K4me1, binder concentration: 1:10,000 dilution
# [13] = peptide modifications: H3R2me2a H3K9ac, binder concentration: 1:2,000 dilution
# [14] = peptide modifications: H3R2me2a H3K9ac, binder concentration: 1:10,000 dilution
# [15] = peptide modifications: H3R2cit H3T3ph, binder concentration: 1:2,000 dilution
# [16] = peptide modifications: H3R2cit H3T3ph, binder concentration: 1:10,000 dilution
# [17] = peptide modifications: H3R2me1 H3K4me1, binder concentration: 1:2,000 dilution
# [18] = peptide modifications: H3R2me1 H3K4me1, binder concentration: 1:10,000 dilution
# [19] = peptide modifications: H3R2me1 H3T3ph, binder concentration: 1:2,000 dilution
# [20] = peptide modifications: H3R2me1 H3T3ph, binder concentration: 1:10,000 dilution
# [21] = peptide modifications: H3R2me1 H3K4ac, binder concentration: 1:2,000 dilution
# [22] = peptide modifications: H3R2me1 H3K4ac, binder concentration: 1:10,000 dilution
# [23] = peptide modifications: H3R2me1 H3K9ac, binder concentration: 1:2,000 dilution
# [24] = peptide modifications: H3R2me1 H3K9ac, binder concentration: 1:10,000 dilution
binder,measurement,setting,value
ARTKQTARKSTGG [H3 1-13 A Rme2a T Kme3 Q T A R K S T G G],peptide microarray binding signal,"[1]; peptide modifications: H3R2me2a H3K4me3, binder concentration: 50 nM",0.00912 ± 0.00034
same,peptide microarray binding signal,"[1]; peptide modifications: H3R2me2a H3K4me3, binder concentration: 500 nM",0.0301 ± 0.00069
same,peptide microarray binding signal,"[2]; peptide modifications: H3R2me2a H3K4me3, binder concentration: 10 nM",0.0149 ± 0.0016
same,peptide microarray binding signal,"[2]; peptide modifications: H3R2me2a H3K4me3, binder concentration: 100 nM",0.013 ± 0.0056
same,peptide microarray binding signal,[3]; [5],0.989 ± 0.041
same,peptide microarray binding signal,[3]; [6],0.193 ± 0.0034
same,peptide microarray binding signal,[4]; [5],0.249 ± 0.031
same,peptide microarray binding signal,[4]; [6],0.0997 ± 0.026
ARTKQTARKSTGG [H3 1-13 A Rme T K Q T A R Kme3 S T G G],peptide microarray binding signal,"[1]; peptide modifications: H3R2me1 H3K9me3, binder concentration: 50 nM",1 ± 0.14
same,peptide microarray binding signal,"[1]; peptide modifications: H3R2me1 H3K9me3, binder concentration: 500 nM",1 ± 0.23
same,peptide microarray binding signal,"[2]; peptide modifications: H3R2me1 H3K9me3, binder concentration: 10 nM",0.0582 ± 0.011
same,peptide microarray binding signal,"[2]; peptide modifications: H3R2me1 H3K9me3, binder concentration: 100 nM",0.106 ± 0.024
same,peptide microarray binding signal,[3]; [7],0.088 ± 0.024
same,peptide microarray binding signal,[3]; [8],0.0951 ± 0.017
same,peptide microarray binding signal,[4]; [7],0.544 ± 0.12
same,peptide microarray binding signal,[4]; [8],0.357 ± 0.091
ARTKQTARKSTGG [H3 1-13 A Rme T K Q T A R Kme2 S T G G],peptide microarray binding signal,"[1]; peptide modifications: H3R2me1 H3K9me2, binder concentration: 50 nM",0.151 ± 0.01
same,peptide microarray binding signal,"[1]; peptide modifications: H3R2me1 H3K9me2, binder concentration: 500 nM",0.167 ± 0.011
same,peptide microarray binding signal,"[2]; peptide modifications: H3R2me1 H3K9me2, binder concentration: 10 nM",0.047 ± 0.0094
same,peptide microarray binding signal,"[2]; peptide modifications: H3R2me1 H3K9me2, binder concentration: 100 nM",0.0747 ± 0.029
same,peptide microarray binding signal,[3]; [9],0.00563 ± 0.00089
same,peptide microarray binding signal,[3]; [10],0.00873 ± 0.0023
same,peptide microarray binding signal,[4]; [9],0.022 ± 0.012
same,peptide microarray binding signal,[4]; [10],0.0186 ± 0.014
ARTKQTARKSTGG [H3 1-13 A Rme2a T Kme Q T A R K S T G G],peptide microarray binding signal,"[1]; peptide modifications: H3R2me2a H3K4me1, binder concentration: 50 nM",0.0111 ± 0.00026
same,peptide microarray binding signal,"[1]; peptide modifications: H3R2me2a H3K4me1, binder concentration: 500 nM",0.0211 ± 0.001
same,peptide microarray binding signal,"[2]; peptide modifications: H3R2me2a H3K4me1, binder concentration: 10 nM",0.00585 ± 0.00028
same,peptide microarray binding signal,"[2]; peptide modifications: H3R2me2a H3K4me1, binder concentration: 100 nM",0.0274 ± 0.013
same,peptide microarray binding signal,[3]; [11],0.0329 ± 0.01
same,peptide microarray binding signal,[3]; [12],0.0417 ± 0.011
same,peptide microarray binding signal,[4]; [11],0.00468 ± 0.00097
same,peptide microarray binding signal,[4]; [12],0.00352 ± 0.00019
ARTKQTARKSTGG [H3 1-13 A Rme2a T K Q T A R Kac S T G G],peptide microarray binding signal,"[1]; peptide modifications: H3R2me2a H3K9ac, binder concentration: 50 nM",0.132 ± 0.1
same,peptide microarray binding signal,"[1]; peptide modifications: H3R2me2a H3K9ac, binder concentration: 500 nM",0.0324 ± 0.01
same,peptide microarray binding signal,"[2]; peptide modifications: H3R2me2a H3K9ac, binder concentration: 10 nM",0.0189 ± 0.0011
same,peptide microarray binding signal,"[2]; peptide modifications: H3R2me2a H3K9ac, binder concentration: 100 nM",0.0301 ± 0.0026
same,peptide microarray binding signal,[3]; [13],0.00698 ± 0.00018
same,peptide microarray binding signal,[3]; [14],0.00799 ± 0.0008
same,peptide microarray binding signal,[4]; [13],0.00634 ± 0.0012
same,peptide microarray binding signal,[4]; [14],0.0094 ± 0.0049
ARTKQTARKSTGG [H3 1-13 A Rcit Tph K Q T A R K S T G G],peptide microarray binding signal,"[1]; peptide modifications: H3R2cit H3T3ph, binder concentration: 50 nM",0.00364 ± 0.00018
same,peptide microarray binding signal,"[1]; peptide modifications: H3R2cit H3T3ph, binder concentration: 500 nM",0.0133 ± 0.0009
same,peptide microarray binding signal,"[2]; peptide modifications: H3R2cit H3T3ph, binder concentration: 10 nM",0.00125 ± 3.1e-05
same,peptide microarray binding signal,"[2]; peptide modifications: H3R2cit H3T3ph, binder concentration: 100 nM",0.0167 ± 0.011
same,peptide microarray binding signal,[3]; [15],0.00283 ± 0.00066
same,peptide microarray binding signal,[3]; [16],0.00126 ± 8.7e-05
same,peptide microarray binding signal,[4]; [15],0.000846 ± 7.1e-05
same,peptide microarray binding signal,[4]; [16],0.000807 ± 2.9e-05
ARTKQTARKSTGG [H3 1-13 A Rme T Kme Q T A R K S T G G],peptide microarray binding signal,"[1]; peptide modifications: H3R2me1 H3K4me1, binder concentration: 50 nM",0.00746 ± 0.00026
same,peptide microarray binding signal,"[1]; peptide modifications: H3R2me1 H3K4me1, binder concentration: 500 nM",0.0155 ± 0.00095
same,peptide microarray binding signal,"[2]; peptide modifications: H3R2me1 H3K4me1, binder concentration: 10 nM",0.0585 ± 0.006
same,peptide microarray binding signal,"[2]; peptide modifications: H3R2me1 H3K4me1, binder concentration: 100 nM",0.147 ± 0.034
same,peptide microarray binding signal,[3]; [17],0.0545 ± 0.02
same,peptide microarray binding signal,[3]; [18],0.023 ± 0.0071
same,peptide microarray binding signal,[4]; [17],0.00248 ± 0.00029
same,peptide microarray binding signal,[4]; [18],0.00127 ± 1.3e-05
ARTKQTARKSTGG [H3 1-13 A Rme Tph K Q T A R K S T G G],peptide microarray binding signal,"[1]; peptide modifications: H3R2me1 H3T3ph, binder concentration: 50 nM",0.00649 ± 0.00021
same,peptide microarray binding signal,"[1]; peptide modifications: H3R2me1 H3T3ph, binder concentration: 500 nM",0.0224 ± 0.0029
same,peptide microarray binding signal,"[2]; peptide modifications: H3R2me1 H3T3ph, binder concentration: 10 nM",0.00382 ± 7e-05
same,peptide microarray binding signal,"[2]; peptide modifications: H3R2me1 H3T3ph, binder concentration: 100 nM",0.0254 ± 0.0015
same,peptide microarray binding signal,[3]; [19],0.00321 ± 0.0015
same,peptide microarray binding signal,[3]; [20],0.00183 ± 0.00011
same,peptide microarray binding signal,[4]; [19],0.00154 ± 0.00026
same,peptide microarray binding signal,[4]; [20],0.000692 ± 1.5e-05
ARTKQTARKSTGG [H3 1-13 A Rme T Kac Q T A R K S T G G],peptide microarray binding signal,"[1]; peptide modifications: H3R2me1 H3K4ac, binder concentration: 50 nM",0.00636 ± 0.00044
same,peptide microarray binding signal,"[1]; peptide modifications: H3R2me1 H3K4ac, binder concentration: 500 nM",0.00867 ± 0.00048
same,peptide microarray binding signal,"[2]; peptide modifications: H3R2me1 H3K4ac, binder concentration: 10 nM",0.0133 ± 0.0026
same,peptide microarray binding signal,"[2]; peptide modifications: H3R2me1 H3K4ac, binder concentration: 100 nM",0.0738 ± 0.0056
same,peptide microarray binding signal,[3]; [21],0.00115 ± 0.0001
same,peptide microarray binding signal,[3]; [22],0.001541 ± 1.5e-05
same,peptide microarray binding signal,[4]; [21],0.00402 ± 0.0014
same,peptide microarray binding signal,[4]; [22],0.0011 ± 2.2e-05
ARTKQTARKSTGG [H3 1-13 A Rme T K Q T A R Kac S T G G],peptide microarray binding signal,"[1]; peptide modifications: H3R2me1 H3K9ac, binder concentration: 50 nM",0.0167 ± 0.0025
same,peptide microarray binding signal,"[1]; peptide modifications: H3R2me1 H3K9ac, binder concentration: 500 nM",0.121 ± 0.14
same,peptide microarray binding signal,"[2]; peptide modifications: H3R2me1 H3K9ac, binder concentration: 10 nM",0.0337 ± 0.00085
same,peptide microarray binding signal,"[2]; peptide modifications: H3R2me1 H3K9ac, binder concentration: 100 nM",0.0529 ± 0.0063
same,peptide microarray binding signal,[3]; [23],0.0105 ± 0.0012
same,peptide microarray binding signal,[3]; [24],0.00999 ± 0.00055
same,peptide microarray binding signal,[4]; [23],0.085 ± 0.13
same,peptide microarray binding signal,[4]; [24],0.0364 ± 0.046

# From the supplement of paper PMC4022240
